# Test results published in article PMC7862700, “An all-to-all approach to the identification of sequence-specific readers for epigenetic DNA modifications on cytosine”.
# Tests used:
# Assay in all cases: DAPPL (digital affinity profiling via proximity ligation, sequencing); 10 mM Tris-HCl pH 7.5, 50 mM NaCl, 1 mM DTT, 4% glycerol, room temperature, 30 min; GST-TFs on glutathione beads, 16-mer random dsDNA library, 0.1% formaldehyde crosslink after washing; high values mean tight binding
# Details in all cases: protein: recombinant; tags: N-terminal GST; dsDNA, one strand shown
# ELF4 = ELF4 (Homo sapiens, UniProt Q99607 1-663)
# Procedure, shortened: (§1)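 Sequencing on an Illumina NextSeq500 followed washing, crosslinking with 0.1% formaldehyde, proximity ligation (BsaI/T4 ligase, 1 h, 37 °C) and PCR amplification of pools that had been incubated for 30 min at room temperature with 200 nmole of a random double-stranded 16-mer DNA library in Tris/NaCl/DTT/glycerol buffer. Each pool held DNA-barcoded human transcription factors, expressed in yeast as GST fusions and captured on glutathione beads, plus a tag-only sample. Binding signal is a hexamer's read frequency for a factor divided by its frequency in the tag-only sample.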
# ELF3 = target: T1, ELF3 (Homo sapiens, UniProt P78545 1-371)
# T1 sequence: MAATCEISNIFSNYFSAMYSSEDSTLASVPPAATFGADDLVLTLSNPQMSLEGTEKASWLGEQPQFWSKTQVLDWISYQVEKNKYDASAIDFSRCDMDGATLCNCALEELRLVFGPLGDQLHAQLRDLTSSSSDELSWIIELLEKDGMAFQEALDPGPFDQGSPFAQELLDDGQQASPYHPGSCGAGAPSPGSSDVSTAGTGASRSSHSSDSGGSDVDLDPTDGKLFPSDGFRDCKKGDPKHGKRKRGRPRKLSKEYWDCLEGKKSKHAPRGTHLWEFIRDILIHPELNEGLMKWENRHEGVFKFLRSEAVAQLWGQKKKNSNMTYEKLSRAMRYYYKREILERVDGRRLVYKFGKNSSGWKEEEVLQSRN
# Procedure, shortened: as §1
# CRX = CRX (Homo sapiens, UniProt O43186 1-299)
# Procedure, shortened: as §1
# ETV3L = target: T2, ETV3L (Homo sapiens, UniProt Q6ZN32 1-361)
# T2 sequence: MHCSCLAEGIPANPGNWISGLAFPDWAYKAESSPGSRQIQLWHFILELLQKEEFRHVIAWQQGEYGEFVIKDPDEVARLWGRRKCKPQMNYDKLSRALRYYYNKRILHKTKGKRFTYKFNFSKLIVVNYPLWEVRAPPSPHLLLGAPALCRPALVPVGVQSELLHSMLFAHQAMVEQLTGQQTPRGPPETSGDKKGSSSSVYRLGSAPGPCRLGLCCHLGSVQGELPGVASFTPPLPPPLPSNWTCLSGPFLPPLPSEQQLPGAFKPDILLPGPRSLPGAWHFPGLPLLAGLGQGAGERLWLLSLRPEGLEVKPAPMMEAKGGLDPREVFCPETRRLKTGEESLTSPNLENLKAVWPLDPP
# Procedure, shortened: as §1
# SPIB = SPIB (Homo sapiens, UniProt Q01892 1-262)
# Procedure, shortened: as §1
# ELK4 = target: T3, ELK4 (Homo sapiens, UniProt P28324-2 1-405)
# T3 sequence: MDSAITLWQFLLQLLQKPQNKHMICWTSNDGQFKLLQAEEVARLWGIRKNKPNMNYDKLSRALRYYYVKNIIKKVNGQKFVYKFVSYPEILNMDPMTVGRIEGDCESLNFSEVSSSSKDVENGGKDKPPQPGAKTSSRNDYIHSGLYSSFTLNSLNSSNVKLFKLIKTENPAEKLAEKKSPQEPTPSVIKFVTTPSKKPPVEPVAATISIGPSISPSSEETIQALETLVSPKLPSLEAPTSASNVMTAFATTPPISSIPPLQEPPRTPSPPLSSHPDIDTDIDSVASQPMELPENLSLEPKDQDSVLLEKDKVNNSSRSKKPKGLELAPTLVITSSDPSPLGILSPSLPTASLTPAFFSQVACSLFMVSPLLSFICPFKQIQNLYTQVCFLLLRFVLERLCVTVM
# Procedure, shortened: as §1
# ELK1 = target: T4, ELK1 (Homo sapiens, UniProt P19419 1-428)
# T4 sequence: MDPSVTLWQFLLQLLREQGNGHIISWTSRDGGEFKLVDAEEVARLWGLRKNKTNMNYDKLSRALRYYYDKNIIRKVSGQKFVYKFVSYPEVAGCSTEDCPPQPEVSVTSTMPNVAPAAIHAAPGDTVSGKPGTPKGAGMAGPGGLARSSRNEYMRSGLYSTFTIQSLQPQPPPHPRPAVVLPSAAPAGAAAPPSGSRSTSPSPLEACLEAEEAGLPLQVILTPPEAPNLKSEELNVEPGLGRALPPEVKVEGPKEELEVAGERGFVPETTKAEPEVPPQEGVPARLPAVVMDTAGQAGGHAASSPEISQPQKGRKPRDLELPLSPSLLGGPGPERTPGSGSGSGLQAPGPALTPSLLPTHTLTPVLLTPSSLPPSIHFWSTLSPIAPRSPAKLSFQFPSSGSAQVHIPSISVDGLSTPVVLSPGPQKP
# Procedure, shortened: as §1
# GABPA = target: T5, GABPA (Homo sapiens, UniProt Q06546 1-454)
# T5 sequence: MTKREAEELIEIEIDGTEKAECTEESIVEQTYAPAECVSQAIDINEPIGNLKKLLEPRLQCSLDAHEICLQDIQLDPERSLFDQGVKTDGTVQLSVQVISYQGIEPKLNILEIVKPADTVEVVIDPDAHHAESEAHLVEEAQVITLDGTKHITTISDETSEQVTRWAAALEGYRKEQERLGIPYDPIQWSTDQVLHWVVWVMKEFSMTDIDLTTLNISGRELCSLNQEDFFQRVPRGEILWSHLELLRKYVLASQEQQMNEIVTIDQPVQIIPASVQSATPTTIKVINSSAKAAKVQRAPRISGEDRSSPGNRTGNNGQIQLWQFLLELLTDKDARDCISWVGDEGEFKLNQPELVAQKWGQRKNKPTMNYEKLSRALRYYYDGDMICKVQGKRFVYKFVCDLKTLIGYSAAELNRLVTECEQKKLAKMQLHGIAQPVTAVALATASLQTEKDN
# Procedure, shortened: as §1
# ELF1 = ELF1 (Homo sapiens, UniProt P32519 1-619)
# Procedure, shortened: as §1
# ELK3 = target: T6, ELK3 (Homo sapiens, UniProt P41970 1-407)
# T6 sequence: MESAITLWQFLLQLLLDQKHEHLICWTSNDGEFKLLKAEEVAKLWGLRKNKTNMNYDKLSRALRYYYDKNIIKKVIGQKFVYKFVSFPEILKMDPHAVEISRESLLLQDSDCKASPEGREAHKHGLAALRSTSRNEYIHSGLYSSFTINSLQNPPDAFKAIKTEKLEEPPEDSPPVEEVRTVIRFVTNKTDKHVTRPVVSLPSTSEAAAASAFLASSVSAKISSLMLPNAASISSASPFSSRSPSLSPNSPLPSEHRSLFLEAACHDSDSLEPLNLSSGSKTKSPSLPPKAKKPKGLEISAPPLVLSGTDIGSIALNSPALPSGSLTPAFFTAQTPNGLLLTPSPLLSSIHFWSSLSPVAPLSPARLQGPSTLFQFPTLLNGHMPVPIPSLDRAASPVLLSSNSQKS
# Procedure, shortened: as §1
# ETV2 = target: T7, ETV2 (Homo sapiens, UniProt O00321 1-342)
# T7 sequence: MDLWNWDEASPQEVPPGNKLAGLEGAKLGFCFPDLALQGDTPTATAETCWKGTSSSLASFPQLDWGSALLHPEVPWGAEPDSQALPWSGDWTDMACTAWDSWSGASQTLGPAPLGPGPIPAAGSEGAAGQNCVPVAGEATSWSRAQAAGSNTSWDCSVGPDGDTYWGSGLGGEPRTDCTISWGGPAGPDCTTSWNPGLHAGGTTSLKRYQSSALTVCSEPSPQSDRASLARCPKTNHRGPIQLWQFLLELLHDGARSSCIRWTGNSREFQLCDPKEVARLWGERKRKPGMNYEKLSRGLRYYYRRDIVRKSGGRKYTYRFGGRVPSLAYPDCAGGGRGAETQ
# Procedure, shortened: as §1
# ERF = target: T8, ERF (Homo sapiens, UniProt P50548 1-548)
# T8 sequence: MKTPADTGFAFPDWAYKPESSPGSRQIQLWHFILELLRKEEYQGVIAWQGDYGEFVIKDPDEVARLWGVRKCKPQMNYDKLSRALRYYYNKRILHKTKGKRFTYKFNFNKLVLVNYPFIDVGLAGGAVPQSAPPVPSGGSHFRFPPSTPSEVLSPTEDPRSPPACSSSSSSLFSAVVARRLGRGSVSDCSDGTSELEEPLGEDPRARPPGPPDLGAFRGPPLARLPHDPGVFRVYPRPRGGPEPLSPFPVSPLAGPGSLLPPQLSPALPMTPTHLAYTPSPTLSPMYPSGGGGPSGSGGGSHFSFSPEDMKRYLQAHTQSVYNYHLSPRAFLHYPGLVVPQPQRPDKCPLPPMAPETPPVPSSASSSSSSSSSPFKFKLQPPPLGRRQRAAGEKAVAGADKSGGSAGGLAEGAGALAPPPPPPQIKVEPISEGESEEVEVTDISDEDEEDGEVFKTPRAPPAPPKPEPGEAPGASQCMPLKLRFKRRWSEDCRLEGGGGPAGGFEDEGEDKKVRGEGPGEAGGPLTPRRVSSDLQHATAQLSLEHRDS
# Procedure, shortened: as §1
# SPDEF = target: T9, SPDEF (Homo sapiens, UniProt O95238 1-335)
# T9 sequence: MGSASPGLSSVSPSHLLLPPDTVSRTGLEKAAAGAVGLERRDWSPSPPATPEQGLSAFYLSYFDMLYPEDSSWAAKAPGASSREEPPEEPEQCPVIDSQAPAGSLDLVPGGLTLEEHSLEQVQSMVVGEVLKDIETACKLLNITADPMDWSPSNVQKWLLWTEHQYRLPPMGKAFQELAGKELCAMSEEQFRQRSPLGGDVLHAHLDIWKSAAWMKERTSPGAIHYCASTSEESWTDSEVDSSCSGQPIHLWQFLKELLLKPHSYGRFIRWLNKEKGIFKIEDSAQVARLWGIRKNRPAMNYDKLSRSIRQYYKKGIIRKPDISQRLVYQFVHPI
# Procedure, shortened: as §1
# ETV3 = target: T10, ETV3 (Homo sapiens, UniProt P41162-2 1-143)
# T10 sequence: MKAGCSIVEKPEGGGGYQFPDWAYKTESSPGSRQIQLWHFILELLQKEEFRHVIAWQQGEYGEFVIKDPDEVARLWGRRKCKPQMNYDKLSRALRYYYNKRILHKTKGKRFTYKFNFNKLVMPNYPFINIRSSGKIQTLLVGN
# Procedure, shortened: as §1
# ETV6 = ETV6 (Homo sapiens, UniProt P41212 1-452)
# Procedure, shortened: as §1
# Sequence of ELF4 (Q99607 whole entry, the tested form may be a part): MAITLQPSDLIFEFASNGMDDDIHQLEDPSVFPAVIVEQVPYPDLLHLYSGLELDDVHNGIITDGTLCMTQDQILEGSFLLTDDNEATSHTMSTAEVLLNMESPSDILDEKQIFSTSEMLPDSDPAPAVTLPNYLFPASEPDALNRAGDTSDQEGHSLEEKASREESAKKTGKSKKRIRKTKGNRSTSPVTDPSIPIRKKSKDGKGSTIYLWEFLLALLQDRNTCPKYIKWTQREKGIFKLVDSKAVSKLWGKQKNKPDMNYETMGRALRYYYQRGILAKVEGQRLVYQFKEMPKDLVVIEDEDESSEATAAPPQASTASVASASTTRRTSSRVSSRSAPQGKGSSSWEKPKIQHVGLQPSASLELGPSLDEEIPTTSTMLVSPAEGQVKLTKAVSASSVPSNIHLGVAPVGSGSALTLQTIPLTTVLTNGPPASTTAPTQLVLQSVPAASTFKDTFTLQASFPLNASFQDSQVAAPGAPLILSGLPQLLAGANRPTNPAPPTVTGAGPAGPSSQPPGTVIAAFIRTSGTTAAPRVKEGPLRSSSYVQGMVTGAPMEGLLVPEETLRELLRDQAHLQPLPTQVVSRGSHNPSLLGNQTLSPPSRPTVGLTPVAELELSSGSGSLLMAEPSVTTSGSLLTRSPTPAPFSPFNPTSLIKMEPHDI
# Sequence of SPIB (Q01892 whole entry): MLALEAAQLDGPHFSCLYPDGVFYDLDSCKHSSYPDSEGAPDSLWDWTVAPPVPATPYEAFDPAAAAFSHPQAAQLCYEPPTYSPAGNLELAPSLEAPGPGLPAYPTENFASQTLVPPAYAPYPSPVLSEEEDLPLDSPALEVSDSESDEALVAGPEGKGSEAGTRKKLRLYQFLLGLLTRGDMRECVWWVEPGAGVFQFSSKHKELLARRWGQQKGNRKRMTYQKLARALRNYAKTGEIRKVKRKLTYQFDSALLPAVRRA
# Sequence of ELF1 (P32519 whole entry): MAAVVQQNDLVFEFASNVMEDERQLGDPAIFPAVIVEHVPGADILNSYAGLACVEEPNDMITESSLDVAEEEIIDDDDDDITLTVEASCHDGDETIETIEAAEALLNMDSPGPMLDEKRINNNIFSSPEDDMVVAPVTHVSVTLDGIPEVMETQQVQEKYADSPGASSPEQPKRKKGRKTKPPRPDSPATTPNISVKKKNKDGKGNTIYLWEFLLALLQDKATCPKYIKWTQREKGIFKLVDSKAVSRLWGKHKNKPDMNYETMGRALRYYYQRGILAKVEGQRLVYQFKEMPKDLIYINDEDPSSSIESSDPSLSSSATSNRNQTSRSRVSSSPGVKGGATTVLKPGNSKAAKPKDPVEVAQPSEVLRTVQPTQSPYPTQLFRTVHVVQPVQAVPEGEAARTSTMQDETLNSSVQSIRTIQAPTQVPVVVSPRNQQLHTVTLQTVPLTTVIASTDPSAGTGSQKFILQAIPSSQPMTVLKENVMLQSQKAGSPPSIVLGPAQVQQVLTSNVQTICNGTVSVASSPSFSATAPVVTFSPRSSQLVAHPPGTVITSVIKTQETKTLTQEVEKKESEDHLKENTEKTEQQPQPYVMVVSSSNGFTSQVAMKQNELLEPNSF
# Sequence of ETV6 (P41212 whole entry): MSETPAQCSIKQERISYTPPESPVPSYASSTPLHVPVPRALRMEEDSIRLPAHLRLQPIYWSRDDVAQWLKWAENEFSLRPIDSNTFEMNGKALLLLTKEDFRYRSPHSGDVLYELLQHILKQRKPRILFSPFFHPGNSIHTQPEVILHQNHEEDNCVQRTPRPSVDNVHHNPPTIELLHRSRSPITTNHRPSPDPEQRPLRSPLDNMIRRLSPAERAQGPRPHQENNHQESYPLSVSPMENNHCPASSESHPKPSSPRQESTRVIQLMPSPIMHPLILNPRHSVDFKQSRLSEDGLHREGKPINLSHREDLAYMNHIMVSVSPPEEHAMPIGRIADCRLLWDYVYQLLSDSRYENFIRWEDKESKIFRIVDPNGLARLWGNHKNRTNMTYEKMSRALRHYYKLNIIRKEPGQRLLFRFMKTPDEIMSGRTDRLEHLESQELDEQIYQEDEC
# Sequence of CRX (O43186 whole entry): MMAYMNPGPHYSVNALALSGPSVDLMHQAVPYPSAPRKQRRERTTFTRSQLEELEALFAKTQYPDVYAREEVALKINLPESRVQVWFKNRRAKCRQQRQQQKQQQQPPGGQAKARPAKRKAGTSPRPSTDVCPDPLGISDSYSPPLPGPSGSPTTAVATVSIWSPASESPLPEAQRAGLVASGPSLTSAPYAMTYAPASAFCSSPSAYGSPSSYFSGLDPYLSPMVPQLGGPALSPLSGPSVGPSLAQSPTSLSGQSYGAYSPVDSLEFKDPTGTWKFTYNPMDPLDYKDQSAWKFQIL
sequence,measurement,setting,value
GACTAT,binding signal,ELF4,"1.01 fold enrichment (6-mer frequency, TF over GST control)"
same,binding signal,ELF3,"1.03 fold enrichment (6-mer frequency, TF over GST control)"
same,binding signal,CRX,"1.02 fold enrichment (6-mer frequency, TF over GST control)"
same,binding signal,ETV3L,"1.04 fold enrichment (6-mer frequency, TF over GST control)"
CCGCGG,binding signal,SPIB,"1.04 fold enrichment (6-mer frequency, TF over GST control)"
same,binding signal,ELF4,"1.01 fold enrichment (6-mer frequency, TF over GST control)"
ATAGTG,binding signal,ELK4,"1.06 fold enrichment (6-mer frequency, TF over GST control)"
GTGGTC,binding signal,ELK4,"1.06 fold enrichment (6-mer frequency, TF over GST control)"
CAAACG,binding signal,ELK1,"1.04 fold enrichment (6-mer frequency, TF over GST control)"
same,binding signal,GABPA,"1.05 fold enrichment (6-mer frequency, TF over GST control)"
same,binding signal,ELF1,"1.04 fold enrichment (6-mer frequency, TF over GST control)"
same,binding signal,ELK3,"1.07 fold enrichment (6-mer frequency, TF over GST control)"
same,binding signal,ELK4,"1.05 fold enrichment (6-mer frequency, TF over GST control)"
same,binding signal,ETV2,"1.02 fold enrichment (6-mer frequency, TF over GST control)"
same,binding signal,ELF3,"1.06 fold enrichment (6-mer frequency, TF over GST control)"
same,binding signal,ERF,"1.03 fold enrichment (6-mer frequency, TF over GST control)"
same,binding signal,SPDEF,"1.02 fold enrichment (6-mer frequency, TF over GST control)"
same,binding signal,ETV3,"1.04 fold enrichment (6-mer frequency, TF over GST control)"
same,binding signal,ETV6,"1.02 fold enrichment (6-mer frequency, TF over GST control)"
